Assay results: PubChem BioAssay AID588458 (Sanford-Burnham Center for Chemical Genomics, 2011)
Out of some 360,000 compounds screened, about 3,000 (0.83%) were called active. The sample holds actives, similar compounds and a random draw of the others, so the mix is not that of the screen. Rule as the data show it: active = inhibition above about 50%; inactive = the rest.

Biological target: DNA (cytosine-5)-methyltransferase 1 (Homo sapiens) (UniProt P26358)
Assay: inhibition of DNA methyltransferase DNMT1 – biochemical, molecular beacon, fluorescence, HinP1I cleavage, uHTS, primary screen (AID 588458)
Settings: at 10 µM, active compounds read high

Chain of DNA (cytosine-5)-methyltransferase 1 (Homo sapiens) (P26358 504-1616 limits assumed): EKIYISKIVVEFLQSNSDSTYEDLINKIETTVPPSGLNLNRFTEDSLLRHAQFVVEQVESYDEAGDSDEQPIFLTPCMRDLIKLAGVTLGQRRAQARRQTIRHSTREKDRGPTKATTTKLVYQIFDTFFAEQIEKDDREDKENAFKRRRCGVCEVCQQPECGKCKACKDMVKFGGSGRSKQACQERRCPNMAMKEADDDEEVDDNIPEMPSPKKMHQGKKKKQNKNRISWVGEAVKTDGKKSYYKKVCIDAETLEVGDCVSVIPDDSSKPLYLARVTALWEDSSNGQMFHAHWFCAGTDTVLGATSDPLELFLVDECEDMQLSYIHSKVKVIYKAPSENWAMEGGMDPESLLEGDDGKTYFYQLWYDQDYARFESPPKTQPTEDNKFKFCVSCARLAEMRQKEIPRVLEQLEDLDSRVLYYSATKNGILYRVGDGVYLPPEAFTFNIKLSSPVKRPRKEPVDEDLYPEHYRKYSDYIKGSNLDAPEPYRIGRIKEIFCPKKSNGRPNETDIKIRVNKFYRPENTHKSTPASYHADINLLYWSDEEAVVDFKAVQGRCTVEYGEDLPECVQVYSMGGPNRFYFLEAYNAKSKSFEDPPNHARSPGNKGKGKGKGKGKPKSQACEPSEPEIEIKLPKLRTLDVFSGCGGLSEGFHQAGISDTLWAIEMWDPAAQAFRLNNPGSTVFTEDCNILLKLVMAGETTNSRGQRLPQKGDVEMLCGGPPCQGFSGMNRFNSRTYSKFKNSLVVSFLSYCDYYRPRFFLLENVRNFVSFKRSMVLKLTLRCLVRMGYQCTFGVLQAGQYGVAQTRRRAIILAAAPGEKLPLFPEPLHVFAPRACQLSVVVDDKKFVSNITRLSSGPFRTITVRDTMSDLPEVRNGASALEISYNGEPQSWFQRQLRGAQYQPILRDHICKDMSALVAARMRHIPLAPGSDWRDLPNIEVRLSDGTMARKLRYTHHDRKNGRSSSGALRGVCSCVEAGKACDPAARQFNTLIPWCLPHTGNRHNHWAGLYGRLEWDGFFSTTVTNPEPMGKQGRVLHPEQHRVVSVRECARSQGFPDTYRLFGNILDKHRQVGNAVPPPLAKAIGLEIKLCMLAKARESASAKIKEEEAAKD

Inhibition (reported as % activation of signal), inactive:
COc1ccc(CN2C[C@H]3CON(C)[C@H]3C[C@H]2c2ccc(-c3cccc(F)c3)cc2)cc1 -13.2%
CC(C)(C)NC(=O)C(c1ccncc1)N(C(=O)CNC(=O)c1ccco1)c1ccc2c(c1)OCO2 (stereo not given) -1.68%
Cc1cc(NC(=O)C(C)SCC(=O)Nc2cccc(S(=O)(=O)N3CCCCCC3)c2)no1 (stereo not given) 3.04%
CC(=O)Nc1cccc(C(=O)OCC(=O)Nc2nnc(-c3ccccc3)o2)c1 1.02%
COc1ccc(C)cc1N(C(=O)Cn1nnc(-c2ccc(C)o2)n1)C(C(=O)NC1CCCC1)c1ccncc1 (stereo not given) 0.4%
O=C(c1ccc(CS(=O)Cc2ccccc2Cl)o1)N1CCN(c2ccccc2)CC1 (stereo not given) 5.54%
Cc1cccc(C)c1OCCN1CCOCC1 0.32%
O=S(=O)(NCCc1ccc(Cl)cc1)c1cccs1 -0.79%
CCCCNC(=O)C1CCCNC1=O (stereo not given) 2.28%
CCCCc1nc2cc(C(=O)N3CCCCC3CCO)ccc2o1 (stereo not given) 0.96%
CCCCN1C(=O)/C(=C/C=C2/C=Cc3ccccc3N2CC)SC1=S 3.13%
CCN(C(=O)CSc1nc2ccccc2n1CC)C1CCS(=O)(=O)C1 (stereo not given) 0.17%
C[C@H]([C@@H](O)[C@@H](O)[C@@H](C)C(C)(C)C)[C@H]1CC[C@H]2C3CC[C@H]4C[C@H](OS(=O)(=O)O)[C@@H](OS(=O)(=O)O)C[C@]4(C)[C@H]3CC[C@]12C (stereo not given in full) 46.8%
O=C(CN1C(=O)c2cccc3cccc1c23)Nc1ccccc1 6.37%
COc1ccc(NCc2nnc(SCc3ccccc3)n2-c2ccc(OC)cc2)cc1 -3.05%
O=C(COC(=O)c1ccncc1)c1ccccc1 -0.53%
Cc1noc(C)c1CSCC(=O)N(CCC(C)C)c1c(N)n(Cc2ccccc2)c(=O)[nH]c1=O -0.4%
Cc1cc2c(cc1C)N1C(=O)c3cc4ccccc4cc3NC(=O)C1C(=O)N2 (stereo not given) 40.5%
COc1ccc(NC(=O)COC(=O)c2ccncc2)c(OC)c1 7.14%
Cc1cccc(CC(=O)N2CCN=C2SCc2ccc([N+](=O)[O-])cc2)c1 -5.45%
Cc1ccc2c(c1)N(CC(=O)N1CCC(C)CC1)C(=O)c1cccnc1O2 -0.74%
CCCc1cc(=O)[nH]c(SCC(=O)Nc2sc3c(c2C#N)CCCC3)n1 -0.63%
Cc1ccc(NC(=O)Cn2c(=O)n(CCC(=O)NC3CCN(Cc4ccccc4)CC3)c(=O)c3ccccc32)cc1 1.32%
CC(C)(C)NC(=O)CSc1nnc(NC(=O)CCc2ccccc2)s1 -0.32%
COc1cccc(-c2cc3nc(NCc4ccccc4OC)n(C)c(=O)c3s2)c1 -11.8%
O=S(=O)(Nc1nccs1)c1ccc2c(c1)OCCO2 0.9%
CCOC(=O)C/C(C)=N\Nc1ccc([N+](=O)[O-])cc1[N+](=O)[O-] 8.42%
CCCCC(=O)N/N=C(\C)CC(=O)Nc1cc(Cl)ccc1OC 2.33%
CCN1CCN(c2ccc(S(=O)(=O)N3CCCCC3)cc2NC(=O)c2cccc(NC(C)=O)c2)CC1 -6.35%
Cc1ccn2c(c1)nc(=O)c1cc(S(=O)(=O)N3CCC(C)CC3)ccc12 2.87%
C=CCNC(=O)COC(=O)CNC(=O)c1cc(Cl)cc([N+](=O)[O-])c1 6.93%
CCOc1ccc(NC(=O)CSc2ncnc3c2sc2ccccc23)cc1 11.2%
CC(C)(C)NC(=O)CN(Cc1cccs1)C(=O)CNS(=O)(=O)c1ccccc1 -3.38%
Cc1ccc(N2C(=O)CC(Nc3cccc4ccccc34)C2=O)cc1 (stereo not given) -1.89%
CC(C)(C)c1ccc(S(=O)(=O)N2CCN(C(=O)c3ccc4c(c3)C(=O)N(Cc3ccncc3)C4=O)CC2)cc1 -1.88%
Cc1cc(C)n2nc(C(=O)N(C)C(c3ccccc3)c3ccccc3)nc2n1 2.32%
C/C(=N/N1CCN(Cc2cccc3ccccc23)CC1)c1cccnc1 -1.56%
Cc1ccc(OCc2nnc(SC3CCc4ccccc4C3=O)n2C)cc1 (stereo not given) -0.48%
CC(=O)N1CCc2cc(Br)cc(S(=O)(=O)CCC(=O)Nc3c(C)n(C)n(-c4ccccc4)c3=O)c21 0.99%
Cc1ccc(C(=O)O)cc1-c1ccc(/C=C2\SC(=O)N(CC(=O)Nc3ccc4c(c3)OCO4)C2=O)o1 12.5%
CCN(CC)C(=O)CSc1nnc(-c2ccc(S(=O)(=O)NCc3ccccc3Cl)cc2)o1 4.4%
Cc1csc(OCC(=O)Nc2ccc(C)c(C)c2)n1 -0.47%
O=C(COC(=O)Cn1cnc2ccccc21)Nc1cccc2c1C(=O)c1ccccc1C2=O 27.5%
NC(c1ccccc1)c1csc(NC(=O)Nc2cccc(C(F)(F)F)c2)n1 (stereo not given) -22.9%
Cc1ccc2cc(C)c(N3CCN(c4ccc(F)cc4)CC3)nc2c1 2.96%
Cc1ccccc1-n1cc(CNC(=O)C2CCC(=O)N(C3CC3)C2)cn1 (stereo not given) 0.34%
COc1cc(F)ccc1-c1cc(C(=O)NCC2CCCCC2)[nH]n1 -0.63%
O=C(NCC(O)c1nc2ccccc2[nH]1)c1ccc(Br)cc1 (stereo not given) -1.63%
O=C(CCN1CCc2ccccc2C(O)(c2ccccc2)C1)c1ccc2c(c1)OCCO2 (stereo not given) -2.82%
Cc1cc([N+](=O)[O-])ccc1NS(=O)(=O)c1ccccc1 3.46%
COc1cc(C(=O)Nc2cc(C(F)(F)F)ccc2-n2cncn2)cc(OC)c1OC -2.48%
O=c1[nH]c(/C=C\c2cccc(C(F)(F)F)c2)nc(O)c1[N+](=O)[O-] 4.66%
Cc1ccc2oc(=O)c3cnn(CC(=O)N4CCN(c5ccccn5)CC4)c3c2c1 2.52%
CCCOc1ccc2c3c(c(=O)oc2c1OCCC)CCC3 5.15%
CCCCN1CC(CO)Oc2cccc(F)c2S1(=O)=O (stereo not given) 0.29%
Cc1ccc(CN2CC(N3CCC(Cc4ccccc4)CC3)CS2(=O)=O)cc1 (stereo not given) -0.65%
O=C(CO/N=C/c1ccccc1O)NNC(=O)c1ccccc1Cl -2.54%
CCCn1c(C)cc(/C=C(\C#N)C(=O)OCC(=O)Nc2cc(OC)c(OC)c(OC)c2)c1C -3.49%
C#Cc1ccc(NC(=O)C2(C)CCN2C(=O)Cc2ccc(-c3ccccc3)cc2)cc1 (stereo not given) -17.3%
CC(=O)c1ccc(NC(=O)CCNS(=O)(=O)c2cc(Br)cnc2N)cc1 2.08%
COc1cc(C2C(N3C(=O)c4ccccc4C3=O)C(=O)N2c2ccc(C)c(C)c2)cc(OC)c1OC (stereo not given) -2.9%
COC(=O)c1ccc(C(=O)NC2CC(C)(C)Cc3c2cnn3-c2ccc(F)cc2)nc1 (stereo not given) -1.04%
O=C1CC(c2ccccc2)CC(O)=C1C=NCCN1CCOCC1 (stereo not given) 0.18%
COCCn1cnnc1SCC(=O)Nc1cccc(S(=O)(=O)N2CCCCC2)c1 -1.49%
CCc1ccc(NC(=O)CS(=O)CC(=O)N2CCN(c3ccccc3F)CC2)cc1 (stereo not given) 1.59%
O=C(NCc1cccs1)c1cc(-c2ccccn2)nc2ccc(Br)cc12 18.8%
COc1cccc(-n2c(N)cc(=O)nc2SCC(=O)Nc2cc(C)on2)c1 0.03%
O=C(c1ccco1)N1CCN(C(=O)C2CCCN(S(=O)(=O)c3cccc4nsnc34)C2)CC1 (stereo not given) 0.5%
COC(=O)c1ccc(C2NC(=O)NC(C)=C2C(=O)N(C)C)cc1 (stereo not given) 0.97%
CCOc1cc(C(=O)Nc2c(C)ccc3nsnc23)cc(OCC)c1OCC 1.78%
O=C(CCN1C(=O)C2C3CCC(C3)C2C1=O)Nc1ccc(Cl)cc1Cl (stereo not given) -0.32%
O=C(CCSCCc1ccccn1)Nc1nccs1 -3.62%
CC1C(=O)N(Cc2cn(CC3CCCCC3)nn2)CCS(=O)(=O)N1Cc1ccc(-c2cccc(N(C)C)c2)cc1 (stereo not given) -9.42%

Inhibition (reported as % activation of signal), active:
O=C(c1cccs1)N1CCC(c2nc3ccccc3s2)CC1 73.8%
Cc1ccc(C(=O)NNC(=O)c2cc3cc4ccccc4nc3s2)cc1 54.4%
C=C(C)C(=O)Nc1cccc(C2=NOC3(C2)C[C@H](C(N)=O)N(C(=O)C(c2ccccc2)c2ccccc2)C3)c1 (stereo not given in full) 98.1%
CC(C)c1ccc(Nc2nnc(SCC(=O)c3nnc(-c4ccccc4)o3)s2)cc1 79.2%
COc1ccc(Br)cc1/C=N/Nc1ccc(S(=O)(=O)Nc2ccccc2C(=O)O)cc1[N+](=O)[O-] 97.5%
CC(C)(C)N(Cc1ccccc1)C(=O)c1ccncc1 82.6%
CCCCCCc1cc2cc(-c3nnc(-c4ccccc4)o3)c(=O)oc2cc1O 88.6%
O=C(CCN1C(=O)C2C3C=CC(C3)C2C1=O)Nc1ccccc1F (stereo not given) 75.5%
Cc1cc(C(=O)OCC(=O)NCc2ccco2)c(C)n1-c1ccccc1 55.9%
CC1CN(C(=O)c2ccccc2NS(=O)(=O)c2cccc([N+](=O)[O-])c2)CC(C)O1 (stereo not given) 65.4%
COCCNC(=O)Nc1ccc2nc(-c3ccco3)c(-c3ccco3)nc2c1 110%
O=C(CCS(=O)(=O)c1ccc(Br)cc1)NCCc1ccc(Cl)cc1 68.7%
Cc1ccc(-c2cc(C(=O)NCc3cn(C)nc3C)c3cc(Br)ccc3n2)cc1 54.2%
O=C(CCNC(=O)c1ccccc1)NN=Cc1ccc(Br)o1 50.6%
CCOc1ccc(CN2CCC(n3nccc3NC(=O)C3CC3)CC2)cc1CO 55.5%
CCOC(=O)/C(C#N)=C/c1ccc(OCC(=O)Nc2ccccc2)c(OC)c1 59.5%
Cc1ccccc1-n1cc(CNC(=O)CC2C(=O)NCCN2C/C=C/c2ccccc2)cn1 (stereo not given) 68.2%
